# FLuc counter: qHTS profiling assay for firefly luciferase inhibitor/activator using purifed enzyme and Km concentrations of substrates (counterscreen for miR-21 project). purified FLuc, Km substrates, luminescence inhibition. Potency, µM (series often up to 57.5 µM), inactives show at the top dose activity change, negative = inhibition, actives largely listed as inhibitors. AID 588342, 2011. 6.9% of 360,000 active;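 note: plate controls were vehicle for no effect and reference inhibitor for full effect; nearly all actives have a fitted effect of over 55% in size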
# Target sequence (P08659 whole entry, looked up): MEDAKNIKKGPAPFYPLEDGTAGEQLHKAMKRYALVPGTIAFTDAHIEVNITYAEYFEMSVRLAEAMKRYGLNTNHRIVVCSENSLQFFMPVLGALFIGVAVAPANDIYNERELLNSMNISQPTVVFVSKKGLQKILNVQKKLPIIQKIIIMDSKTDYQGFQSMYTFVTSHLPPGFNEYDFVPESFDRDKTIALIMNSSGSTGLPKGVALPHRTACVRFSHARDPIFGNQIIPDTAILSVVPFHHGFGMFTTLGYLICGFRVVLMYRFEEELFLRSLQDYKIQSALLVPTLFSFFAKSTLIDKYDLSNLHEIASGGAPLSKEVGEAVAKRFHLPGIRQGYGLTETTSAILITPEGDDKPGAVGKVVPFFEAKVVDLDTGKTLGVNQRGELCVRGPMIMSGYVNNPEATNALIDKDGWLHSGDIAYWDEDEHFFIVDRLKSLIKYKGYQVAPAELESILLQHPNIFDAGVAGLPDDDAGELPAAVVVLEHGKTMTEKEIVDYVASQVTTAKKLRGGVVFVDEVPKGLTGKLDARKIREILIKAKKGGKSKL
#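 Biochemical qHTS of compounds, final roughly 60 µM downward over six points, against 10 nM purified firefly luciferase using Km concentrations of substrates (10 uM D-luciferin, 10 uM ATP) in Tris acetate pH 7.5 buffer; luminescence output.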
# SMN2 splice up: qHTS Assay for Enhancers of SMN2 Splice Variant Expression | AID 1458, 2008 | 2.8% of 210,000 active | Potency, µM (doses to about 46.1 µM), for inactives: at the top dose activity change, positive = activation, usual class: activators | HEK293 SMN2-luciferase splicing reporter, luminescence, 30-36 h; note: % of control where 0% means no effect; nearly all actives have a fitted effect of over 55% in size
#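 HEK293 cells carry an SMN2 […]–luciferase reporter in which exon 7 inclusion puts luciferase in frame. Cells were plated 10-12 h before compound addition, then incubated 30-36 h at 37C. ONE-Glo luminescence was read; sodium butyrate at 4.5 mM final served as control.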
# Rab9 prom act: qHTS Assay for Rab9 Promoter Activators; Huh7 Rab9 promoter-luciferase reporter, luminescence, 24 h; Potency, µM (top dose mostly 9.22 µM), without a hit: at the top dose activation, negative = inhibition, usual class: activators; 2.8% of 320,000 active; note: % of control where 0% means no effect; nearly all actives have a fitted effect of over 60% in size
#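 Stable Rab9-luc Huh7, 1500 cells/well, 2 h settle; cmpd in DMSO, 24 h, 37 °C/5% CO2; luciferase reagent 10 min RT; luminescence.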
# ELG1 genotox: qHTS screen for small molecules that induce genotoxicity in human embryonic kidney (HEK293T) cells expressing luciferase-tagged ELG1. HEK293T ELG1-luciferase reporter, luminescence, 16 h. Potency, µM (titrated, usually from 46 µM), for inactives: top-dose activity change, positive = activation, actives largely listed as activators. 1.3% of 330,000 active; note: % of control where 0% means no effect; nearly all actives have a fitted effect of over 60% in size
#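 ELG1-luciferase HEK293T cells, 2,000/well; compound pinned in; 16 hr, 37 °C, 5% CO2; ONE-Glo, 30 min RT; luminescence on CCD imager.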
# NPC1 promoter act: qHTS Assay for NPC1 Promoter Activators; Huh7 NPC1 promoter luciferase reporter, 24 h; Potency, µM (series often up to 9.22 µM), for inactives: at the top dose activation, most hits filed as activators; AID 485313, 2010; 2.4% of 320,000 active; note: % of control where 0% means no effect; nearly all actives have a fitted effect of over 60% in size
#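 In 1536-well qHTS, Huh7 cells harboring an NPC1 promoter–luciferase construct received compound for 24 h; activation was quantified by luminescence following luciferase reagent addition.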
# ELG1 DNA repair: qHTS screen for small molecules that inhibit ELG1-dependent DNA repair in human embryonic kidney (HEK293T) cells expressing luciferase-tagged ELG1; HEK293T ELG1-luciferase reporter, luminescence, 16 h; DNA damage induced by 5-fluorouridine; Potency, µM (top dose mostly 46.1 µM), for inactives: top-dose activity change, negative = inhibition, actives largely listed as inhibitors; AID 504467, 2011; 2.3% of 330,000 active; note: % is set by controls: 0 for no effect and ±100 for the full control effect; nearly all actives have a fitted effect of over 55% in size
#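 Overnight (16 hr) co-exposure of 2,000 cells/well to 5-fluorouridine and compound at 37 °C preceded detection. Luciferase was quantified via ONE-Glo luminescence; loss of signal denotes inhibition.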
# Numbers without * were called inactive; u = inconclusive; x = no result given; [ ] = remark or other dose. Most compounds without a hit are left out; they make up all but 9.3% or so of the library. Calls come from the whole dose curve; as a rule, active = well fitted curve in the direction sought with a large enough effect; inconclusive = small, poorly fitted or top-dose-only effect, or another doubt; inactive = no such curve, though single readings can be large; an effect the other way counts as inactive or inconclusive. Potency is the fitted concentration of half-maximal effect.
SMILES,FLuc counter,SMN2 splice up,Rab9 prom act,ELG1 genotox,NPC1 promoter act,ELG1 DNA repair
CN(CCC#N)C(=O)c1cc2c(s1)-c1ccccc1SC2,11µM*,x,2.5µM*,u,2.2µM*,u
COc1ccc(-c2nc3c(-c4ccc(F)cc4)cnn3cc2C)cc1F,1%,x,0%,-8%,-7%,2%
CC1(C)Cc2nc3sc(C(=O)O)c(N)c3cc2CS1,u,-7%,-7%,-2%,0%,0%
O=C(Cc1ccc([N+](=O)[O-])cc1)NNC(=O)c1ccc2c(c1)OCO2,6%,x,3%,10%,1%,1%
C=CCn1c(=O)c2ccccc2n2c(SCC(C)=O)nnc12,2%,x,0%,-1%,0%,22%
O=C(Cc1cccs1)NCc1cccc(CNC(=O)Cc2cccs2)c1,-3%,12%,0%,0%,-2%,-2%
CC1CC1C(=O)OCC(=O)NC(=O)c1ccccc1 (stereo unspecified),-19%,x,-1%,1%,0%,15%
CCOc1cc(-c2noc(CCC(=O)Nc3cccnc3)n2)ccc1OC,0%,-7%,18%,4%,16%,21µM*
Cc1ccc(C(=O)Nc2cccc(C(=O)N/N=C/c3ccc(F)cc3)c2)cc1,2.4µM*,x,1.4µM*,15%,2.2µM*,u
Cc1[nH]n(-c2cccc([N+](=O)[O-])c2)c(=O)c1-c1ccccc1,u,-8%,-5%,9%,2%,-19%
Nc1ccc2nn(-c3cc([N+](=O)[O-])ccc3O)nc2c1,0%,x,17%,-4%,11%,11%
O=C(O)c1cc2c(ccc3ccccc32)o1,17µM*,x,5%,2%,1%,u
CCCOC(=O)c1cc(NC(=O)/C=C/c2ccccc2)ccc1O,15µM*,x,0%,-8%,0%,u
Cc1ccc(Nc2cc(C)nc(-c3ccccc3)n2)cc1,21µM*,x,u,u,u,u
COc1ccc(CNCC(=O)Nc2cccc(S(N)(=O)=O)c2)cc1,0%,-3%,-8%,-5%,3%,3%
O=C(Nc1ccc(Br)cc1)C1CC(O)CN1C(=O)Oc1ccccc1 (stereo unspecified),-2%,x,-3%,-3%,-10%,13%
COc1cc(OC)c2c(C)c(CC(=O)NCCc3ccccc3OC)c(=O)oc2c1,1%,-4%,x,x,x,x
COc1ccc(Cl)cc1C(=O)NNC(=S)NC(=O)c1ccc(F)c(F)c1,2%,x,-1%,-4%,2%,-5%
O=C(Nc1nc(-c2ccccn2)cs1)c1ccc2c(c1)OCCO2,1.1µM*,x,1.8µM*,u,2.8µM*,u
CCN(Cc1ccccc1)c1ccc(/C=N/N2CCOCC2)cc1,u,-14%,12%,13%,17%,u
COc1ccc(/C=N/NC(=O)c2ccc(-c3ccccc3)cc2)cc1O,u,-6%,-5%,-3%,1%,u
Cc1ccc(C(=O)COC(=O)C(C)N2C(=O)C3C4C=CC(C4)C3C2=O)cc1 (stereo unspecified),u,-5%,-4%,1%,8%,-1%
Cc1cc(C)c2[nH]c(=O)c(CN(Cc3cccs3)C(=S)NCc3ccco3)cc2c1,7%,-4%[1.84 µM],-4%,-6%,0%,21µM*
O=C(N/N=C/c1ccc(OC(=O)c2cccs2)cc1)c1ccccn1,1.5µM*,x,3.2µM*,7.3µM*,2.5µM*,u
N#Cc1ccc(C(=O)Nc2nc3ccccc3[nH]2)cc1,2.4µM*,x,1.8µM*,u,1.8µM*,u
SMILES,FLuc counter,SMN2 splice up,Rab9 prom act,ELG1 genotox,NPC1 promoter act,ELG1 DNA repair
COc1ccc(/C=C/c2nnc(NC(=O)CSc3ccc(Cl)cc3)s2)cc1,0%,10µM*,u,u,u,u
C/C(=N/NC(=O)c1cnccn1)c1cccs1,15µM*,8.9µM*,u,u,2µM*,u
COc1ccc(CC(=O)NCc2ccc3c(c2)CCN3C(C)=O)cc1,4%,x,x,x,x,x
COCCn1c(C)cc(C(=O)COC(=O)CCN2C(=O)c3ccccc3C2=O)c1C,u,5%,-3%,1%,0%,8%
Cc1cc(C)c(S(=O)(=O)/N=C2\C=C(NS(=O)(=O)c3ccccc3)C(=O)c3ccccc32)c(C)c1,-16%,x,10%,2%,10%,-6%
COc1cccc(Nc2nc(CN3CCOCC3)nc3sc4c(c23)CCCC4)c1,-12%,3%,-1%,-3%,-1%,10µM*
COc1ccc(-c2csc(-c3ccccc3)n2)c(OC)c1,3.4µM*,11µM*,u,4.6µM*,u,u
COc1ccc(/C=N/N=C2/NC(=O)C(CC(=O)O)S2)cc1OCc1ccccc1Cl (stereo unspecified),-3%,11%,-1%,-2%,-1%,-3%
O=[N+]([O-])c1ccc(O)c(/C=N/n2cnc3ccccc32)c1,27µM*,-48%,-3%,-10%,6%,21µM*
C=CCn1c(C)csc1=Nc1ccccc1C,u,19%,10%,3%,-1%,16%
O=C(O)c1cccc(-n2c(/C=C/c3ccccc3)nc3ccccc3c2=O)c1,u,x,1%,2%,-6%,15%
COCC(C)n1c(SCc2cc(C(=O)OC)c(C)o2)nc2ccccc2c1=O (stereo unspecified),-8%,x,-6%,-4%,-5%,u
NC(CSCSCC(N)C(=O)O)C(=O)O (stereo unspecified),x,-1%,x,x,x,x
O=C(NCCc1ccc(Cl)cc1)C1=CC=CN2CCS(=O)(=O)N=C12,2%,x,0%,1%,0%,3%
COc1ccccc1C(C)Nc1ccc(S(=O)(=O)N2CCN(C)CC2)cc1[N+](=O)[O-] (stereo unspecified),0%,x,-1%,-2%,-2%,-19%
Cc1cccc(C)c1NC(=O)CN(C)C(=O)Cc1cccc(C(F)(F)F)c1,-7%,x,1%,8%,-4%,u
C(=N\Nc1ccccn1)/c1ccc2c(c1)OCCO2,1.7µM*,2.5µM*,0.56µM*,2.1µM*,1.3µM*,u
Cc1cc(NC(=O)c2cc3ccccc3o2)cc(C)c1OCC(=O)N1CCOCC1,12µM*,-4%,-4%,-16%,8%,u
COc1ccc(CNC(=O)C(C)Sc2ccc(S(=O)(=O)N3CCOCC3)cn2)cc1 (stereo unspecified),5%,x,2%,0%,0%,1%
Nn1c(SCC(=O)Nc2ccc3c(c2)OCCO3)nnc(CCC(=O)O)c1=O,13µM*,x,-3%,-1%,-4%,u

# Compound activity: PubChem, National Center for Advancing Translational Sciences (NCATS)
